Experimental data as given in PubChem BioAssay (NCI).
Several values for one entry are separate records, joined by “and”; a condition that tells them apart may be missing. Equal entries are not always repeated. Compounds without any hit were thinned out: in the full panel of roughly 83,000, 20% have a hit.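 Results are percent growth after 48 hours of single-concentration exposure. 100 means growth as in untreated cells, lower positive values show inhibition; negative values down to -100 show cell death.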 A number with no mark means an inactive call. Activity calls are given as the source filed them. Rule for the calls: active = growth percent below 10; inactive = the rest.

What follows are molecules tested on MDA-MB-468 breast (assay: NCI-60 one-dose screen, 48 h (100 = growth as untreated, 0 = no growth, -100 = all killed)). Settings: 10 µM unless noted.

**Q.** `CCCC(C(=O)OCC)C(C)OC(=O)OCC` (stereo not given) was tested. Which growth did it give?
**A.** The growth was 101%.

**Q.** Which growth does the source give for `Cn1c([N+](=O)[O-])cnc1C=C1C(=O)c2ccccc2C1=O` here?
**A.** The growth was 51.3%.

**Q.** For `CCCCC[C@H]1CC=C2C(=O)C(Cl)=C[C@@H]2CC=CCCCC(=O)O[C@@H](CCCCC)CC=C2C(=O)C(Cl)=C[C@@H]2CC=CCCCC(=O)O[C@@H](CCCCC)CC=C2C(=O)C(Cl)=C[C@@H]2CC=CCCCC(=O)O1`, which growth is on record?
**A.** The growth was 50.2% [8 µM].

**Q.** `O=C1O[C@@H](c2ccccc2Cl)[C@@H]2c3cc4c(cc3CCN12)OCO4` was tested. Which growth did it give?
**A.** The growth was 96.2%.

**Q.** Which growth does the source give for `Cn1cc(-c2nn3cc(-c4cccnc4)nc3s2)c2ccccc21` here?
**A.** Its growth is -2.67% (active).

**Q.** For `C=CC(=O)NC(=O)Nc1ccccc1Cl`, which growth is on record?
**A.** Its growth is 30.4%.

**Q.** For `O=C1C2C3C=CC(O3)C2C(=O)N1Nc1ccccc1` (stereo not given), which growth is on record?
**A.** Its growth is 105%.

**Q.** For `COc1cc2oc(-c3cccc(NC(=O)c4cccc(Br)c4)c3)cc(=O)c2c(OC)c1OC`, which growth is on record?
**A.** The growth was 66.8%.

**Q.** `O=C(Nc1nc2ccccc2s1)Nc1ccc([N+](=O)[O-])cc1Cl` was tested. Which growth did it give?
**A.** Its growth is 89.9%.

**Q.** `O=[N+]([O-])c1cccc(/C=N\Nc2ccccc2)c1` was tested. Which growth did it give?
**A.** Its growth is 81.4%.

**Q.** For `COC(=O)c1cc(-c2ccc(Cl)c(Cl)c2)[nH]c(=O)c1C#N`, which growth is on record?
**A.** The growth was 99.6%.

**Q.** How did the growth turn out when `COc1cc(OC)c(NC(=O)c2cc3ccccc3cc2O)cc1Cl` was run?
**A.** The growth was 75.7%.

**Q.** With `N#CCCN=Nc1c(O)[nH]c2ccc([N+](=O)[O-])cc12` as the molecule, how does the growth read?
**A.** Its growth is 99.7%.

**Q.** Which growth does the source give for `Cc1cccc2c(=O)c3c(sc12)c(N1CCNCC1)nc1ccccc13` here?
**A.** The growth was 65.4%.

**Q.** With `O=C(/C=C/c1cc([N+](=O)[O-])ccc1Cl)c1ccccc1` as the molecule, how does the growth read?
**A.** The growth was 57.6%.

**Q.** Which growth does the source give for `CCOC(=O)Cn1c(C)c(/C=N/NC(=O)c2cc3c(ccc4ccccc43)o2)c2ccccc21` here?
**A.** The growth was 16.1%.

**Q.** Which growth does the source give for `CC1=C[C@H]2c3c(c(O)c(O)c4oc5cc(O)ccc5c(=O)c34)[C@H](c3cc(O)c(O)c4oc5cc(O)ccc5c(=O)c34)[C@H]2C(C)(C)C1` here?
**A.** Its growth is 34.3%.

**Q.** How did the growth turn out when `CCOC(=O)c1cc2c(n1Cc1ccccc1)-c1oncc1CC2` was run?
**A.** Its growth is 40.1%.

**Q.** `COc1ccc(C(=O)c2ccc(C)cc2)c(OC)c1OC` was tested. Which growth did it give?
**A.** The growth was 20.5%.

**Q.** Which growth does the source give for `O=c1nc(-c2ccccc2)c2cc(-c3ccc(N4CCOCC4)cc3)ccc2[nH]1` here?
**A.** The growth was 77.4%.

**Q.** For `O=C1c2c(c3c4ccccc4[nH]c3c3ccc4ccccc4c23)C(=O)N1CCN1CCOCC1`, which growth is on record?
**A.** The growth was 58.6%.

**Q.** `CCCC/C(=N\N=C(N)N)c1ccc(F)cc1` was tested. Which growth did it give?
**A.** Its growth is -12.3% (active).

**Q.** How did the growth turn out when `CSC1=Nc2c(c(C)c(-c3ccccc3)n2CCCN2CCCCC2)C2=NC(=O)C[C@H](C)N12` was run?
**A.** The growth was -18.6% (active).

**Q.** With `Cc1cccc(Oc2ccc(Nc3ncnc4ccc(NC(=O)CNCCO)cc34)cc2Cl)c1` as the molecule, how does the growth read?
**A.** The growth was -21.9% (active).

**Q.** With `COc1ccc(C(=O)c2cc(OC)c(OC)c(OC)c2OC)cc1O` as the molecule, how does the growth read?
**A.** Its growth is 29.7%.

**Q.** Which growth does the source give for `Cc1ccc2cccc([N+](=O)[O-])c2n1` here?
**A.** Its growth is 107% and 100%.

**Q.** `OCCNCCNC(Cc1ccc(Cl)cc1)c1ccccc1` (stereo not given) was tested. Which growth did it give?
**A.** Its growth is 86.4%.

**Q.** How did the growth turn out when `CCCCN1C(=O)/C(=c2\sc3n(c2=O)C2C(NN=3)N(CC)C(=O)N2CC)c2ccccc21` (stereo not given) was run?
**A.** The growth was 1.69% (active).

**Q.** Which growth does the source give for `O=C1/C(=C/C=C/c2ccco2)SC(=S)N1Cc1ccccc1` here?
**A.** Its growth is 58.5%.

**Q.** For `COc1cc(C(=O)/C=C/c2c(-c3cccs3)nc3sccn23)cc(OC)c1OC`, which growth is on record?
**A.** The growth was -49.5% (active).

**Q.** With `CCCCCCN(CCCCCC)CC(O)c1cccc2ccc(Cl)cc12` (stereo not given) as the molecule, how does the growth read?
**A.** Its growth is 87.6%.

**Q.** Which growth does the source give for `CCN1CC2=C(Nc3nc(SC)[nH]c(=O)c3C2c2cc(OC)c(OC)c(OC)c2)/C(=C/c2cc(OC)c(OC)c(OC)c2)C1` (stereo not given) here?
**A.** The growth was 95.8%.

**Q.** How did the growth turn out when `Nc1ncnc(Nc2ccc(C(F)(F)F)cc2)n1` was run?
**A.** The growth was 108%.

**Q.** Which growth does the source give for `Cc1ccc(-c2nc([P+](c3ccccc3)(c3ccccc3)c3ccccc3)c(Nc3ccccc3)o2)cc1` here?
**A.** Its growth is -41.8% (active).

**Q.** With `Cc1nn(-c2ccccc2)c2c1N=c1s/c(=C\c3ccc(C(F)(F)F)cc3)c(=O)n1CN2` as the molecule, how does the growth read?
**A.** The growth was 44.1%.

**Q.** With `O=C1Nc2ccc(Br)cc2/C1=N\c1nnc(-c2ccc(Cl)cc2)o1` as the molecule, how does the growth read?
**A.** Its growth is 51.8%.

**Q.** `CCCCOC(=O)c1ccc(NC(=O)C(C)N2CCOCC2)cc1` (stereo not given) was tested. Which growth did it give?
**A.** Its growth is 97%.

**Q.** `C[C@]12CC[C@H]3[C@@H](CC=C4C[C@@H](O)CC[C@@]43C)[C@@H]1CC[C@@H]2C(=O)C/C=N/O` was tested. Which growth did it give?
**A.** Its growth is 90.2%.

**Q.** `O=c1cc(Cc2ccc([N+](=O)[O-])cc2)[nH]c(=O)[nH]1` was tested. Which growth did it give?
**A.** Its growth is 105%.

**Q.** Which growth does the source give for `O=S(=O)(O)c1ccc2c(c1)Sc1cc(S(=O)(=O)O)ccc1O2` here?
**A.** Its growth is 107%.
